Reference: PubChem BioAssay (EPA / NIEHS)
Values joined by “and” are separate entries in the source; they are usually repeats but may differ in a detail not shown here. Equal values may be shown once. Some structures have more than one record in an assay (separate samples or runs), and their calls can disagree. Active and inactive are the calls of the source. Rule for the calls: active = hit-call score of the fitted dose curve at least 0.9, where 1 is the maximum; inactive = score below 0.9.

Experiments:
[1] = read-out: Forkhead box O1 (FOXO1), FOXO1 (gene 2308); assay: LTEA_HepaRG_FOXO1: Life Technologies and Expression Analysis (LTEA) Assay for Forkhead box O1 (FOXO1) using HepaRG (AID 2283456); details: mRNA level, 48 h; actives raise or lower the signal
Method in brief: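 HepaRG, 48 h exposure, 8-pt half-log series from 100 uM in 0.5% DMSO, duplicates; Fluidigm qRT-PCR mRNA, housekeeping-normalised; bidirectional fit vs DMSO baseline.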

[2] = CEETOX_H295R_TESTO: CeeTox H295R High-throughput Steroidogenesis Assay for Testosterone (TESTO) (AID 2283457); details: actives raise or lower the signal
Method in brief: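 H295R, passage ≤10, 48 h dosing; media extracted with MTBE → HPLC-MS/MS for testosterone; 7-pt standard curve sets LLOQ/ULOQ; bidirectional fit vs DMSO; MTT viability same wells.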

[3] = read-out: growth arrest and DNA damage 45 (GADD45A), GADD45A (gene 1647); assay: LTEA_HepaRG_GADD45A: Life Technologies and Expression Analysis (LTEA) Assay for growth arrest and DNA damage 45 (GADD45A) using HepaRG (AID 2283458); details: mRNA level, 48 h; actives raise or lower the signal
Method in brief: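 HepaRG, 48 h exposure, 8 conc. (top 100 uM, half-log steps), 0.5% DMSO vehicle, duplicates. Read-out: qRT-PCR mRNA level, housekeeping-normalized (ACTB/GAPDH/POLR2A). Curves fit bidirectionally vs DMSO baseline.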

[4] = read-out: Forkhead box O3 (FOXO3), FOXO3 (gene 2309); assay: LTEA_HepaRG_FOXO3: Life Technologies and Expression Analysis (LTEA) Assay for Forkhead box O3 (FOXO3) using HepaRG (AID 2283459); details: mRNA level, 48 h; actives raise or lower the signal
Method in brief: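 qRT-PCR readout of FOXO3 transcript, normalized to three housekeeping genes (ACTB, GAPDH, POLR2A); gain or loss fitted against 0.5% DMSO vehicle. HepaRG cells, 48 h chemical exposure, 8-point half-log series, top 100 uM.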

[5] = read-out: ABC Transporter (ABCB1), ABCB1 (gene 5243); assay: LTEA_HepaRG_ABCB1: Life Technologies and Expression Analysis (LTEA) Assay for ABC Transporter (ABCB1) using HepaRG (AID 2283460); details: mRNA level, 48 h; actives raise or lower the signal
Method in brief: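 HepaRG, 48 h exposure, 8-pt half-log series from 100 uM, 0.5% DMSO vehicle, duplicates. Readout: ABCB1 transcript by Fluidigm TaqMan qRT-PCR, housekeeping-normalized; bidirectional curve fit vs DMSO baseline.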

[6] = read-out: growth arrest and DNA damage 45 (GADD45B), GADD45B (gene 4616); assay: LTEA_HepaRG_GADD45B: Life Technologies and Expression Analysis (LTEA) Assay for growth arrest and DNA damage 45 (GADD45B) using HepaRG (AID 2283461); details: mRNA level, 48 h; actives raise or lower the signal
Method in brief: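 HepaRG, ~100,000 cells/well, 48 h plating; serum-free induction medium; cpd 100 uM top, half-log x8, 0.5% DMSO, duplicate, 48 h; lysis in RLT, RNA isolation, qRT-PCR; norm ACTB/GAPDH/POLR2A; bidirectional fit vs DMSO.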

[7] = read-out: ABC Transporter (ABCC3), ABCC3 (gene 8714); assay: LTEA_HepaRG_ABCC3: Life Technologies and Expression Analysis (LTEA) Assay for ABC Transporter (ABCC3) using HepaRG (AID 2283462); details: mRNA level, 48 h; actives raise or lower the signal
Method in brief: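 Human HepaRG, 48 h dosing, 8-pt half-log series from 100 uM, 0.5% DMSO vehicle, duplicates. ABCC3 mRNA by TaqMan qRT-PCR, housekeeping-normalized; bidirectional curve fit vs DMSO.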

[8] = read-out: ABC Transporter (ABCC2), ABCC2 (gene 1244); assay: LTEA_HepaRG_ABCC2: Life Technologies and Expression Analysis (LTEA) Assay for ABC Transporter (ABCC2) using HepaRG (AID 2283464); details: mRNA level, 48 h; actives raise or lower the signal
Method in brief: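 HepaRG, 48 h post-plating; serum-free induction medium; cpd 8-pt, 100 uM top, half-log, 0.5% DMSO, duplicate, 48 h. Readout: ABCC2 mRNA by qRT-PCR, norm. ACTB/GAPDH/POLR2A. Bidirectional fit vs DMSO baseline.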

[9] = read-out: Broad substrate specificity ATP-binding cassette transporter ABCG2 (Homo sapiens) (UniProt Q9UNQ0); assay: LTEA_HepaRG_ABCG2: Life Technologies and Expression Analysis (LTEA) Assay for ABC Transporter (ABCG2) using HepaRG (AID 2283465); details: mRNA level, 48 h; actives raise or lower the signal
Method in brief: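 HepaRG, 48 h exposure, 8-pt half-log series from 100 uM, 0.5% DMSO vehicle, duplicates. Readout: ABCG2 transcript by qRT-PCR (Fluidigm array), housekeeping-normalized; bidirectional curve fit relative to DMSO baseline.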

[10] = read-out: ATP-citrate lyase (ACLY), ACLY (gene 47); assay: LTEA_HepaRG_ACLY: Life Technologies and Expression Analysis (LTEA) Assay for ATP-citrate lyase (ACLY) using HepaRG (AID 2283466); details: mRNA level, 48 h; actives raise or lower the signal
Method in brief: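 qRT-PCR readout of ACLY transcript after 48 h chemical treatment of HepaRG cells; expression normalized to three housekeeping genes. Eight-point half-log series, highest 100 uM, 0.5% DMSO vehicle. Gain or loss fitted against DMSO baseline.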

[11] = read-out: Peroxisomal acyl-coenzyme A oxidase 1 (ACOX1) gene, ACOX1 (gene 51); assay: LTEA_HepaRG_ACOX1: Life Technologies and Expression Analysis (LTEA) Assay for Peroxisomal acyl-coenzyme A oxidase 1 (ACOX1) gene using HepaRG (AID 2283467); details: mRNA level, 48 h; actives raise or lower the signal
Method in brief: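 HepaRG, 48 h chemical exposure, 8-pt half-log series from 100 uM top, 0.5% DMSO vehicle, duplicates. Readout: ACOX1 mRNA by Fluidigm qRT-PCR, housekeeping-normalized; bidirectional fit vs DMSO baseline.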

[12] = read-out: Alkaline Phosphatase, Placental (ALPP) gene, ALPP (gene 250); assay: LTEA_HepaRG_ALPP: Life Technologies and Expression Analysis (LTEA) Assay for Alkaline Phosphatase, Placental (ALPP) gene using HepaRG (AID 2283468); details: mRNA level, 48 h; actives raise or lower the signal;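 for AC50: differentiated human HepaRG liver cells in serum-free induction medium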
Method in brief: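 HepaRG, 48 h plating then 48 h dosing, serum-free induction medium, 0.5% DMSO. 8 conc, half-log, max 100 uM, duplicates. Endpoint: ALPP transcript by qRT-PCR, housekeeping-normalized; gain or loss fitted vs DMSO.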

[13] = read-out: Bcl-2 (BAD) gene, BAD (gene 572); assay: LTEA_HepaRG_BAD: Life Technologies and Expression Analysis (LTEA) Assay for Bcl-2 (BAD) gene using HepaRG (AID 2283469); details: mRNA level, 48 h; actives raise or lower the signal
Method in brief: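 HepaRG, 48 h exposure, 8-pt half-log curve from 100 uM in 0.5% DMSO, duplicates. Readout: TaqMan qRT-PCR for BAD mRNA, housekeeping-normalised (ACTB/GAPDH/POLR2A); gain or loss fitted against DMSO baseline.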

[14] = read-out: Bcl-2 (BAX) gene, BAX (gene 581); assay: LTEA_HepaRG_BAX: Life Technologies and Expression Analysis (LTEA) Assay for Bcl-2 (BAX) gene using HepaRG (AID 2283470); details: mRNA level, 48 h; actives raise or lower the signal
Method in brief: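 qRT-PCR read-out of BAX mRNA, normalized to three housekeeping genes, after 48 h chemical exposure of human HepaRG cells in serum-free induction medium; eight-point half-log series, top 100 uM, 0.5% DMSO vehicle; bidirectional fit versus DMSO.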

[15] = read-out: Alpha-fetoprotein (AFP) gene, AFP (gene 174); assay: LTEA_HepaRG_AFP: Life Technologies and Expression Analysis (LTEA) Assay for Alpha-fetoprotein (AFP) gene using HepaRG (AID 2283472); details: mRNA level, 48 h; actives raise or lower the signal
Method in brief: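 qRT-PCR (Fluidigm TaqMan) readout of AFP transcript, normalized to three housekeeping genes, fitted bidirectionally against 0.5% DMSO baseline. HepaRG cells received chemicals for 48 h in serum-free induction medium, top concentration 100 uM, half-log steps.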

BCL2L11 (gene 10018) = assay: LTEA_HepaRG_BCL2L11: Life Technologies and Expression Analysis (LTEA) Assay for Bcl-2 (BCL2L11) gene using HepaRG (AID 2283473); details: mRNA level, 48 h; actives raise or lower the signal
Method in brief: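 Read-out is BCL2L11 transcript level by qRT-PCR, normalized to three housekeeping genes and fitted bidirectionally against 0.5% DMSO vehicle. HepaRG cells received chemicals for 48 h in serum-free induction medium, 100 uM down in half-log dilutions.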

[16] = read-out: Apolipoprotein A-V (APOA5) gene, APOA5 (gene 116519); assay: LTEA_HepaRG_APOA5: Life Technologies and Expression Analysis (LTEA) Assay for Apolipoprotein A-V (APOA5) gene using HepaRG (AID 2283474); details: mRNA level, 48 h; actives raise or lower the signal
Method in brief: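 Readout is APOA5 transcript level by qRT-PCR on Fluidigm dynamic arrays, normalized to three housekeeping genes. HepaRG cultures received chemicals for 48 h at up to 100 uM (half-log steps, 0.5% DMSO), with gain or loss scored relative to DMSO.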

[17] = read-out: Apoptosis regulator Bcl-2 (Homo sapiens) (UniProt P10415); assay: LTEA_HepaRG_BCL2: Life Technologies and Expression Analysis (LTEA) Assay for Bcl-2 gene using HepaRG (AID 2283475); details: mRNA level, 48 h; actives raise or lower the signal
Method in brief: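 qRT-PCR read-out (Fluidigm TaqMan) of BCL2 transcript, normalised to three housekeeping genes, after 48 h chemical exposure of HepaRG cells; 8-point half-log series, top 100 uM, 0.5% DMSO vehicle. Gain or loss of signal fitted relative to DMSO baseline.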

[18] = read-out: ABC Transporter (ABCB11), ABCB11 (gene 8647); assay: LTEA_HepaRG_ABCB11: Life Technologies and Expression Analysis (LTEA) Assay for ABC Transporter (ABCB11) using HepaRG (AID 2283463); details: mRNA level, 48 h; actives raise or lower the signal
Method in brief: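 HepaRG, 48 h exposure, 8-pt half-log CRC top 100 uM, 0.5% DMSO vehicle, duplicates. Readout: TaqMan qRT-PCR of ABCB11 mRNA, housekeeping-normalized (ACTB/GAPDH/POLR2A). Bidirectional fit vs DMSO baseline.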

Measured: AC50

Chain of Apoptosis regulator Bcl-2 (Homo sapiens) (P10415 whole entry, looked up): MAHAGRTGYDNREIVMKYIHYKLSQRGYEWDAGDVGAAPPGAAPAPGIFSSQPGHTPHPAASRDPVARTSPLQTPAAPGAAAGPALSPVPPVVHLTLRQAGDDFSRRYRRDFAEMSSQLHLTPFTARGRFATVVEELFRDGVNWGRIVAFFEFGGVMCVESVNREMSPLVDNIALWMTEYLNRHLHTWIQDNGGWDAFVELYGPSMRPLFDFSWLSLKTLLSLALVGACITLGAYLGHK
Chain of Broad substrate specificity ATP-binding cassette transporter ABCG2 (Homo sapiens) (Q9UNQ0 whole entry, looked up): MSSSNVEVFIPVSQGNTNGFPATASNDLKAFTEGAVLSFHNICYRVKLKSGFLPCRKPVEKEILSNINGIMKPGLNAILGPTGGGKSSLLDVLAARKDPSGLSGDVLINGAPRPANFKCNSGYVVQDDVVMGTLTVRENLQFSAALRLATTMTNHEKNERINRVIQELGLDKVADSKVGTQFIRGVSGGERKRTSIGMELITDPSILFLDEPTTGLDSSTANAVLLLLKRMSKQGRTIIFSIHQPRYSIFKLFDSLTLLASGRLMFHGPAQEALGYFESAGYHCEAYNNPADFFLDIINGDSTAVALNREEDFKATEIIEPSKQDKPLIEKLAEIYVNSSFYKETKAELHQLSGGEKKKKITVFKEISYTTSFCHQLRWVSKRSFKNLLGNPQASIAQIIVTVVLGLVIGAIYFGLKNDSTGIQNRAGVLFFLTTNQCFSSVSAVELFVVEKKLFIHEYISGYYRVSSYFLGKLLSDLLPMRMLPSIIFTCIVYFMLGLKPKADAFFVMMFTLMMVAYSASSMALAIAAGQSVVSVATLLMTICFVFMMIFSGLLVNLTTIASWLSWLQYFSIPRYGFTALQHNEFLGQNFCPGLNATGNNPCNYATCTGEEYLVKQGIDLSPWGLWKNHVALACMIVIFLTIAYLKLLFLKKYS

CCCCNC(=O)n1c(NC(=O)OC)nc2ccccc21
inactive: [1] | [2] | [3] | [4] | [5] | [6] | [7] | [8] | [9] | [10] | [11] | [12] | [13] | [14] | [15] | BCL2L11 (gene 10018) | [16] | [17]

CNC(=O)ON=CC(C)(C)SC
inactive: [1] | [3] | [4] | [5] | [6] | [7] | [18] | [8] | [9] | [10] | [11] | [12] | [13] | [14] | [15] | BCL2L11 (gene 10018) | [16] | [17]

C=CCC1=C(C)C(OC(=O)C2C(C=C(C)C)C2(C)C)CC1=O (stereo unspecified)
active: [9] 50 µM and 79.2 µM | [11] 90.9 µM | [12] 92.4 µM and 71.1 µM | [15] 90.3 µM and 79.8 µM and 66.3 µM | [16] 0.000839 µM
inactive: [1] | [3] | [4] | [5] | [6] | [7] | [8] | [10] | [11] | [12] | [13] | [14] | BCL2L11 (gene 10018) | [16] | [17]
